Test results: PubChem BioAssay (NCI)
This is part of a sample that, as a whole, favours compounds with a hit. Of some 83,000 tested, about 20% had one in any assay.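 Cell lines were cultured in 96-well plates, exposed to a single compound concentration, and assessed for percent growth 48 hours later.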 Calls of active or inactive are those of the source. The calls were made as follows: active = growth percent below 10; inactive = the rest.

Experiments:
Assay in all cases: NCI-60 one-dose screen, 48 h (100 = growth as untreated, 0 = no growth, -100 = all killed)
Settings in all cases: 10 µM unless noted
[1] = test system: DU-145 prostate
[2] = test system: K-562 leukemia
[3] = test system: MALME-3M melanoma
[4] = test system: MDA-MB-231 breast
[5] = test system: RXF 393 renal
[6] = test system: SF-268 CNS
[7] = test system: SF-295 CNS
[8] = test system: SF-539 CNS
[9] = test system: UACC-257 melanoma
[10] = test system: M14 melanoma
[11] = test system: HCT-15 colon
[12] = test system: HT29 colon
[13] = test system: SNB-75 CNS
[14] = test system: SNB-19 CNS
[15] = test system: U251 CNS
[16] = test system: PC-3 prostate
[17] = test system: SK-MEL-5 melanoma
[18] = test system: UACC-62 melanoma
[19] = test system: LOX IMVI melanoma
[20] = test system: SK-MEL-28 melanoma

Measured: growth

O=C1C=C[C@]2(C[C@@H](c3cccc(C(F)(F)F)c3)O[C@@H](c3cccc(C(F)(F)F)c3)O2)O1
inactive: [1] 28.7% | [3] 36.4% | [7] 46.1% | [9] 59.6% | [10] 44.8% | [13] 57.9% | [14] 33.2% | [15] 28.6% | [20] 48.6%
active: [2] -4.01% | [4] -57.2% | [5] -0.258% | [6] -27.1% | [8] -69.6% | [11] -33.8% | [12] -24.2% | [16] 7.18% | [17] -58.2% | [18] -38.6% | [19] -84.6%

COc1ccc(S(=O)(=O)NCCNc2nccc(-c3c(-c4cccc(F)c4)nc4sccn34)n2)cc1
active: [13] -0.29% | [17] 9.62%
inactive: [1] 48.3% | [2] 23% | [3] 49.1% | [4] 61.4% | [5] 28.8% | [6] 35.4% | [7] 58.5% | [8] 77.4% | [9] 66.7% | [10] 38.4% | [11] 23.4% | [12] 23.9% | [14] 58.3% | [15] 52.5% | [16] 29.4% | [18] 39% | [19] 32.9% | [20] 60%

O=C(/C=C/c1ccc(Cl)nc1)c1ccc(Cl)cc1Cl
active: [2] 7.65% | [19] 6.52%
inactive: [1] 108% | [3] 105% | [4] 107% | [5] 104% | [6] 102% | [7] 91.1% | [8] 107% | [9] 94.5% | [10] 97.6% | [11] 69.2% | [12] 75.8% | [13] 108% | [14] 88.3% | [15] 64% | [16] 101% | [17] 99.5% | [18] 97.2% | [20] 101%

CC(CN1CCCCC1)C(=O)c1ccccc1 (stereo not given)
inactive: [1] 104% | [2] 101% | [3] 107% | [4] 99.7% | [5] 112% | [6] 99.9% | [7] 101% | [8] 92.1% | [9] 103% | [10] 98.3% | [11] 107% | [12] 101% | [13] 101% | [14] 101% | [15] 101% | [16] 95.4% | [17] 102% | [18] 104% | [19] 98.3% | [20] 106%

CCN(CC)Cc1cccc(C(=O)OC)c1
inactive: [1] 111% | [2] 110% | [3] 95.3% | [4] 100% | [5] 105% | [6] 104% | [7] 97.8% | [8] 94% | [9] 73.4% | [10] 91.7% | [11] 102% | [12] 106% | [13] 87.9% | [14] 101% | [15] 96.3% | [16] 78.1% | [17] 97.1% | [18] 103% | [19] 94.1% | [20] 104%

COc1ccc(-c2nc(SCCC(C)C)nc(N/N=C\c3ccccc3O)c2C#N)cc1
inactive: [1] 95.7% | [2] 91.6% | [3] 89.6% | [4] 85.1% | [5] 76.1% | [6] 78% | [7] 94.2% | [8] 90.9% | [9] 89.8% | [10] 98.3% | [11] 86.6% | [12] 103% | [13] 74.8% | [14] 72.4% | [15] 60.5% | [16] 92.3% | [17] 94.2% | [18] 90% | [19] 84.6% | [20] 99.1%

COc1ccc(NC(=O)CSc2nnc(-c3cc(-c4ccccc4)nc4ccccc34)n2-c2ccccc2)cc1
inactive: [1] 99.7% | [2] 84.8% | [3] 88.7% | [4] 89.3% | [5] 99% | [6] 90.8% | [7] 97.4% | [8] 100% | [9] 99.2% | [10] 98.1% | [11] 95.4% | [12] 106% | [13] 79.3% | [14] 93.5% | [15] 100% | [16] 73.2% | [17] 90.8% | [18] 73.8% | [19] 97.3% | [20] 95.7%
